Sampled rows, rich in hits. Any-hit rate of the full collection: about 0.51%.
Tat transport = inhibitors of E. coli Tat protein transport. E. coli MC4100 TorA-mCherry Tat export, fluorescence. inhibition, % at 10 µM. 340,000 compounds, 0.036% hits. AID 488895;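 active = mean replicate inhibition at least 50% and at least half of replicates individually reaching 50%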;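 note: exported cargo escapes ClpAP degradation while cytoplasmic cargo is degraded and loses fluorescence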
E coli growth-1 = bacterial growth inhibition, counter-screen for AddAB inhibitors; E. coli V3065 growth, OD600 absorbance, 18 h; inhibition, % at 11.9 µM; 330,000 compounds, 0.27% hits; AID 449728;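 active = inhibition above the campaign's mean inhibition across all tested compounds plus 3 SD, cut at about 9.9% in these data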;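 note: uninfected addAB+ strain grown without phage in ampicillin broth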
phage Ecoli inh = E. coli growth loss with phage present. growth absorbance. inhibition, % at 11.9 µM. 360,000 compounds, 0.26% hits. AID 651602; in the data active = inhibition above about 11%
AddAB inh = less growth of phage-infected E. coli with AddAB; E. coli expressing H. pylori AddAB, absorbance growth; inhibition, % at 11.9 µM; 330,000 compounds, 0.29% hits; AID 435030; in the data active = inhibition above about 12%
E coli growth-2 = blocks Escherichia coli growth | OD600, 23 h; hits give low values | AID 1053175 | 330,000 compounds, 0.21% hits | OD600 absorbance (no concentration beside the values);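 active = OD600 absorbance below the run mean of sample wells minus 3.6 SD, in any replicate, cut at about 0.56 in these data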
AddAB conf = confirmation screen: growth loss of phage-infected E. coli expressing H. pylori AddAB; AID 488942; shares compounds with AddAB inh; 880 compounds, 64% hits; E. coli V3065 expressing H. pylori AddAB, T4 phage, OD; T4 phage with gene 2 nonsense mutations; inhibition, % at 11.9 µM;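 active = mean inhibition above a set limit taken from the earlier primary screen, cut at about 13% in these data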;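 note: higher means less bacterial growth since AddAB block lets phage replicate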
RecBCD counter = AddAB counter-screen: growth loss of RecBCD+ E. coli infected with mutant T4 phage. AID 488955. E. coli V66 + mutant T4 phage, OD growth. shares compounds with AddAB inh. 880 compounds, 73% hits. inhibition, % at 11.9 µM;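 active = mean inhibition above the mean of solvent-only control wells plus 3 SD, cut at about 4% in these data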;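 note: optical density read after an 18 h incubation at 37 °C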
bact viab count = counter-screen: bacterial growth inhibition. shares compounds with AddAB inh. bacterial viability, absorbance (AddAB counterscreen). inhibition, % at 11.9 µM. 880 compounds, 35% hits. AID 488956; in the data active = inhibition above about 25%
RecBCD conf = confirmation: growth loss of phage-infected RecBCD+ E. coli (RecBCD inhibitor screen); inhibition, % at 11.9 µM; 890 compounds, 45% hits; AID 651982; shares compounds with phage Ecoli inh; E. coli V66 + T4 2- phage, growth OD;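 active = mean inhibition over triplicates exceeding the hit threshold derived in the original primary screen, cut at about 11% in these data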
Ecoli viability = bacterial viability inhibition counter-screen for RecBCD. shares compounds with phage Ecoli inh. E. coli viability, absorbance (OD) growth. inhibition, % at 11.9 µM. 890 compounds, 29% hits; in the data active = inhibition above about 20%;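 note: E. coli strain V66 grown with compound alone and no phage infection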
AddAB phage OD = growth loss of phage-infected AddAB E. coli, RecBCD counter-screen; 890 compounds, 45% hits; E. coli expressing H. pylori AddAB + T4 phage, OD growth; gene 2 mutant T4, recBCD-deleted host; shares compounds with phage Ecoli inh; inhibition, % at 11.9 µM; AID 651984;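 active = mean inhibition above the solvent-only control wells' mean plus 3 SD, cut at about 22% in these data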;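 note: higher means less bacterial growth from phage killing when AddAB is blocked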
A number is an active result; 0 = inactive; - = no result shown.

SMILES	Tat transport	E coli growth-1	phage Ecoli inh	AddAB inh	E coli growth-2	RecBCD conf	Ecoli viability	AddAB phage OD	others
C#CCOCCOCCOCCNc1nc(N2CCOCC2)nc(N2CCN(C(=O)CCCCCCCCCCNC(=O)C(CCC(=O)O)n3cc(CCCCCN)nn3)CC2)n1 (configuration not stated)	-	-	-	-	0	-	-	-
O=C(Cc1ccc2c(c1)OCO2)NN=Cc1ccc([N+](=O)[O-])o1	0	9.9	13	27	0	0	0	37	AddAB conf=99;RecBCD counter=8.4;bact viab count=0
Oc1ccc(Cl)cc1Sc1cc(Cl)ccc1O	0	-	12.1	-	-	0	0	0
CC(C)C[C@H]1CNC(=S)N1C[C@H]1CCCN1C[C@H](Cc1ccccc1)N1C[C@H](Cc2ccc(O)cc2)N(CC2CCCCC2)C1=S	-	-	11.7	-	-	0	0	0
OC(c1ccc(F)cc1)c1ncc(-c2ccc(Oc3ccccc3)cc2)[nH]1 (configuration not stated)	-	-	0	-	-	-	-	-
C/C(=N\N=C1\NC(=O)C(CC(=O)O)S1)c1ccccn1 (configuration not stated)	-	17.0	25.7	19.2	-	21.9	24.6	28.3	AddAB conf=25.9;RecBCD counter=22.5;bact viab count=0
O=C(Nc1ccc(Cl)cc1)c1cc2c(cc1O)[nH]c1ccccc12	0	10.2	11.6	0	0.171	0	0	0
COc1ccc(NC(=O)CSc2nnc(-c3ccc(F)cc3)o2)cn1	0	0	24	21	0	21	21	39	AddAB conf=29;RecBCD counter=17;bact viab count=0
O=C1c2ccccc2C(=O)c2[nH]c(=O)[nH]c21	0	10.3	16.4	15.2	0.408	15.0	0	29.4	AddAB conf=17.2;RecBCD counter=17.2;bact viab count=0
Cn1cc([N+](=O)[O-])c(C(=O)N/N=C/c2ccc([N+](=O)[O-])cc2)n1	0	0	11	0	-	0	0	0
C/C(=N\Nc1ccc2nncn2n1)c1ccccn1	-	26.6	31.9	31.0	-	17.7	27.4	0	AddAB conf=22.1;RecBCD counter=29.3;bact viab count=0
CN1CCN(C(c2ccc(C(F)(F)F)cc2)c2cc(Cl)c3cccnc3c2O)CC1 (configuration not stated)	-	22.6	24.0	17.5	-	0	0	0	AddAB conf=13.6;RecBCD counter=14.3;bact viab count=0
Oc1c(C(c2ccccn2)N2CCCCC2)cc(Cl)c2cccnc12 (configuration not stated)	0	0	0	0	0	-	-	-
O=C(NNC(=O)c1ccccc1O)c1ccc(Cl)c(S(=O)(=O)N2CCc3ccccc32)c1	0	14.1	15.9	19.1	0	0	0	0	AddAB conf=0;RecBCD counter=8.3;bact viab count=0
CC=C(C)C(=O)NC(C)CN1C2=NCC(C(C)C)N2CC1Cc1ccc(OC)cc1 (configuration not stated)	-	-	-	-	0	-	-	-
O=C1C(Cc2ccccc2)NCC=CCC(c2ccco2)N1Cc1ccccc1 (configuration not stated)	-	-	-	-	0	-	-	-
O=[N+]([O-])c1ccc(O)c2ncccc12	0	67	62	64	0.066	79	74	69
Cc1cc(SCC(=O)NN=Cc2ccc(O)cc2O)c(C)cc1Br	-	-	-	-	0	-	-	-
FC(F)Sc1ccc(NC(=S)NC2CCCCC2)cc1	0	0	12.3	0	0	0	0	0
COC(=O)C(Cc1ccccc1)NC(=O)OC1C(=O)c2ccc(OC)cc2OC1c1ccc2c(c1)OCO2 (configuration not stated)	-	-	-	-	0	-	-	-
N/C(=N\OC(=O)Nc1ccccc1)c1ncc([N+](=O)[O-])s1	0	0	0	0	-	-	-	-
O=C(N/N=C/c1ccc(O)cc1O)C(=O)N/N=C/c1ccc(O)cc1O	0	30	22	28	-	19	21	29	AddAB conf=22;RecBCD counter=24;bact viab count=0
Cc1noc(NS(=O)(=O)c2ccc(N/C=C/C(=O)c3ccc(F)cc3)cc2)c1C	0	0	0	0	0	-	-	-
Cn1nnnc1SCc1ccc(F)cc1	0	0	20	0	0	0	0	0
O=C(NNC(=O)C1CCN(S(=O)(=O)c2ccc(Cl)cc2)CC1)c1ccccc1O	0	0	12	12	-	0	0	0	AddAB conf=0;RecBCD counter=7.3;bact viab count=0
SMILES	Tat transport	E coli growth-1	phage Ecoli inh	AddAB inh	E coli growth-2	RecBCD conf	Ecoli viability	AddAB phage OD	others
O=S1(=O)CCOC2Cc3ccccc3C2N1Cc1cccc(C(F)(F)F)c1 (configuration not stated)	-	-	-	-	0	-	-	-
Cc1ccc(C=NNC(=O)CSc2nnc(-c3ccccc3)n2-c2ccc(Cl)cc2)o1	-	-	-	-	0	-	-	-
O=C1OC(CN2CCOCC2)CN1N=Cc1ccc([N+](=O)[O-])o1 (configuration not stated)	0	98.6	86.5	98.2	0.064	63.8	83.2	100.3	AddAB conf=99.8;RecBCD counter=81.0;bact viab count=99.7
C=CCn1c(=O)c(C(=O)NCCc2ccccc2)c(O)c2ccccc21	0	13	13	0	0	0	0	0
CCOC(=O)CC1c2cc(F)ccc2S(=O)(=O)N1C(C)C (configuration not stated)	-	-	-	-	0	-	-	-
Nc1nonc1-n1nnc(C(=O)N/N=C/c2cc(Br)ccc2O)c1CNc1ccccc1	0	0	12	0	-	0	0	0
CCCCOC1NC(=O)NC(=O)C1(F)C(=O)OCC (configuration not stated)	-	-	0	-	-	-	-	-
Cc1ccc(S(=O)(=O)N2C(c3cccs3)CC=C(C(=O)O)C2c2ccc(F)cc2)cc1 (configuration not stated)	-	-	-	-	0	-	-	-
Cc1ccc(S(=O)(=O)Nc2nccs2)cc1[N+](=O)[O-]	0	0	0	0	0	-	-	-
CC(C)Oc1ccc(Cc2cnc(N)nc2N)cc1	0	0	12	12	0.046	11	0	0	AddAB conf=53;RecBCD counter=14;bact viab count=0
COc1nsnc1NS(=O)(=O)c1ccc(NC(=S)NC(=O)c2ccncc2)cc1	0	62	29	74	0.068	14	0	33	AddAB conf=76;RecBCD counter=24;bact viab count=34
Cc1c(C(C)CC(C)O)oc(=O)c2c1Oc1c(C)c(C(C)CC(C)O)oc(=O)c1C2 (configuration not stated)	-	-	-	-	0	-	-	-
CN(C)CCCNC(=O)c1ccc(-c2cc(O)c3ncccc3c2)cc1	0	0	0	0	0	-	-	-
O=C(C1=CC(c2ccc3c(c2)OCO3)CC(OCCCCO)O1)N1CCN(Cc2ccc3c(c2)OCO3)CC1 (configuration not stated)	-	-	-	-	0	-	-	-
O=C(Nc1ccc(Cl)c(Cl)c1)Nc1nccs1	0	0	0	0	-	-	-	-

Screening data: PubChem BioAssay, several laboratories
